# Measurements from PubChem BioAssay (NCATS).
# Where “and” joins values, the source holds several entries; their conditions need not be identical. Identical values can stand only once. Inconclusive results are not listed. A call without a number means that no potency is given here. Calls of active or inactive are those of the source. The call rests on the fitted dose curve.
# How the values were obtained:
# [1] = Cytotoxicity counterscreen for inhibitors of SARS-CoV-2 cell entry (AID 1645845); further: nearly all actives have a fitted effect of over 50% in size
# Outline: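 ATP-content luminescence (ATPLite 1step, 15 min RT) read after 48 h compound exposure of Expi293F cells stably expressing human ACE2; normalized to cells-only wells and media-only wells.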
# [2] = Primary qHTS to identify inhibitors of SARS-CoV-2 cell entry (AID 1645846); details: activity change, negative = inhibition: at 57.1 µM (top of the series) unless noted; further: nearly all actives have a fitted effect of over 45% in size; further: potency means the concentration at half of the fitted maximal effect
# Outline: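 Luminescence readout (Bright-Glo luciferase) 48 h after pseudoparticle addition. HEK293-ACE2 cells, 1500/well; compound pre-incubation 1 h; Normalized to spike PP and bald PP.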
# [3] = VSVG counterscreen qHTS to identify inhibitors of SARS-CoV-2 cell entry (AID 1645847); further: nearly all actives have a fitted effect of over 65% in size; further: potency means the concentration at half of the fitted maximal effect
# Outline: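 HEK293-ACE2 cells (Expi293F stably expressing human ACE2) were pretreated with compound for 1 h at 37 °C, then infected with MLV-based VSV-G pseudotyped particles for 48 h. Luciferase luminescence was normalized to VSV-G PP and bald PP wells.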
smiles,measurement,setting,value
CN1CCCN=C1COC(=O)C(O)(c1ccccc1)C1CCCCC1 (stereo not drawn),Potency,[1],inactive
same,"activity change, negative = inhibition",[2],4.25%
CCC(=O)O[C@]1(C(=O)COC)[C@@H](C)C[C@H]2[C@@H]3CCC4=CC(=O)C=C[C@]4(C)C3(F)[C@@H](O)C[C@@]21C (stereo partly drawn),Potency,[1],inactive
same,Potency,[2],inactive
CNC(=O)Oc1ccc2c(c1)[C@]1(C)CCN(C)[C@@H]1N2C,Potency,[1],inactive
same,Potency,[2],inactive
CN(C)[C@@H]1C(=O)C(C(=O)NCN2CCCC2)=C(O)[C@@]2(O)C(=O)C3=C(O)c4c(O)cccc4[C@@](C)(O)C3C[C@@H]12 (stereo partly drawn),Potency,[1],inactive
same,Potency,[2],inactive
CCN(CCCCOC(=O)c1ccc(OC)c(OC)c1)C(C)Cc1ccc(OC)cc1 (stereo not drawn),Potency,[1],inactive
same,Potency,[2],14.1 µM (active)
CN1CCC(=C2c3ccccc3CC(=O)c3sccc32)CC1,Potency,[1],inactive
same,"activity change, negative = inhibition",[2],-26%
COc1ccc(-c2cc(C(F)F)nn2-c2ccc(S(N)(=O)=O)cc2)cc1F,Potency,[1],inactive
same,"activity change, negative = inhibition",[2],1.11%
CC(C)[C@@H]1CC[C@@H](C)CC1=O,Potency,[1],inactive
same,Potency,[2],inactive
C#C[C@]1(O)CC[C@H]2[C@@H]3CCc4cc(OC)ccc4[C@H]3CC[C@@]21C,Potency,[1],inactive
same,Potency,[2],inactive
O=C(OCc1ccccc1)c1ccc(O)cc1,Potency,[1],inactive
same,Potency,[2],inactive
CC(=O)OC[C@H]1O[C@@](COC(C)=O)(O[C@H]2O[C@H](COC(C)=O)[C@@H](OC(C)=O)[C@H](OC(C)=O)[C@H]2OC(C)=O)[C@@H](OC(C)=O)[C@@H]1OC(C)=O,Potency,[1],inactive
same,"activity change, negative = inhibition",[2],-0.185%
CCCC(=O)O[C@]1(C(=O)CC)CC[C@H]2[C@@H]3CCC4=CC(=O)CC[C@]4(C)[C@H]3[C@@H](O)C[C@@]21C,Potency,[1],inactive
same,Potency,[2],inactive
C[C@@H]1C[C@H]2[C@@H]3CCC4=CC(=O)C=C[C@]4(C)[C@@]3(F)[C@@H](O)C[C@]2(C)[C@H]1C(=O)CO,Potency,[1],inactive
same,Potency,[2],inactive
CC1=C(C)C(=O)C(C(CCCCCC(=O)O)c2ccccc2)=C(C)C1=O (stereo not drawn),Potency,[1],inactive
same,Potency,[2],inactive
CC(=O)OCC(=O)NCCCOc1cccc(CN2CCCCC2)c1,Potency,[1],inactive
same,Potency,[2],inactive
CCC(=O)O[C@]1(C(=O)SCF)[C@H](C)C[C@H]2[C@@H]3C[C@H](F)C4=CC(=O)C=C[C@]4(C)[C@@]3(F)[C@@H](O)C[C@@]21C,Potency,[1],inactive
same,Potency,[2],inactive
O=C1c2ccccc2C(=O)C1c1ccccc1,Potency,[1],inactive
same,Potency,[2],inactive
C[C@H](CCC(=O)O)[C@H]1CC[C@H]2[C@@H]3C(=O)C[C@@H]4CC(=O)CC[C@]4(C)[C@H]3CC(=O)[C@]12C,Potency,[1],inactive
same,Potency,[2],inactive
O=C(O)c1cn(-c2ccc(F)cc2)c2cc(N3CCNCC3)c(F)cc2c1=O,Potency,[1],inactive
same,Potency,[2],inactive
Cc1ccc(/C=N/n2c(-c3ccccc3)csc2=S)cc1,Potency,[1],inactive
same,"activity change, negative = inhibition",[2],-8.63%
CN(C)CC[C@@H](c1ccc(Cl)cc1)c1ccccn1,Potency,[1],inactive
same,"activity change, negative = inhibition",[2],0.546%
CCOc1ccccc1O[C@H](c1ccccc1)[C@H]1CNCCO1,Potency,[1],inactive
same,"activity change, negative = inhibition",[2],0.393%
CCN[C@@H]1C[C@H](N)[C@@H](OC2OC(CN)=CCC2N)[C@H](O)[C@H]1O[C@H]1OC[C@](C)(O)[C@H](NC)[C@H]1O (stereo partly drawn),"activity change, negative = cytotoxicity",[1],0.776% [at 0.702 µM] (inactive)
same,"activity change, negative = inhibition",[2],42.9% [at 0.702 µM]
CCCOc1ccc(C(=O)OCCN(CC)CC)cc1N,Potency,[1],inactive
same,"activity change, negative = inhibition",[2],2.8% and -24.9%
CC(=O)OCC(=O)Nc1cc(C#N)cc(NC(=O)COC(C)=O)c1Cl,Potency,[1],inactive
same,Potency,[2],inactive
O=C1OC(c2ccc(O)cc2)(c2ccc(O)cc2)c2ccccc21,Potency,[2],inactive
O=c1[nH]c(=O)n([C@H]2C[C@H](O)[C@@H](CO)O2)cc1C(F)(F)F,Potency,[1],inactive
same,"activity change, negative = inhibition",[2],-93.8%
same,Potency,[3],0.242 µM (active)
CCCOc1ccc2nc(NC(=O)OC)[nH]c2c1,Potency,[1],inactive
same,Potency,[3],0.607 µM (active)
O=C(NCC1CN(c2ccc(N3CCOCC3=O)cc2)C(=O)O1)c1ccc(Cl)s1 (stereo not drawn),Potency,[1],inactive
same,"activity change, negative = inhibition",[2],-26.5% and -55.1%
same,Potency,[3],1.71 µM (active)
CN(C(=O)c1c(O)c2ccccc2n(C)c1=O)c1ccccc1,Potency,[1],inactive
same,"activity change, negative = inhibition",[2],-55.9%
same,Potency,[3],inactive
CN1CCC(=C2c3ccccc3CCc3sccc32)CC1,Potency,[1],inactive
same,Potency,[2],14.1 µM (active)
same,Potency,[3],12.1 µM (active)
O=C(Oc1cccc2cccnc12)c1ccccc1,Potency,[2],8.91 µM (active)
CN(C)c1ccc(C(=C2C=CC(=[N+](C)C)C=C2)c2ccccc2)cc1,Potency,[2],4.47 µM (active)
CCCCC(CC)COC(=O)C(C#N)=C(c1ccccc1)c1ccccc1 (stereo not drawn),Potency,[1],inactive
same,"activity change, negative = inhibition",[2],-96.1%
same,Potency,[3],21.5 µM (active)
NC(=O)c1ncn([C@@H]2O[C@H](CO)[C@@H](O)[C@H]2O)c1N,Potency,[1],inactive
same,Potency,[2],inactive
same,"activity change, negative = inhibition",[2],-18.5%
